Test results: ChEMBL document CHEMBL3433997, “St. Jude Leishmania screening dataset” (2016)
Several values for one entry are separate records, joined by “and”; a condition that tells them apart may be missing. Equal entries are not always repeated.

These molecules were tested against Solute carrier family 2, facilitated glucose transporter member 1 (Homo sapiens) (UniProt P11166) (assay: ST_JUDE_LEISH: Cytotoxicity at 2uM final concentration against transgenic Leishmania Mexicana promastigotes LmGLUT1 that are glucose transport deficient and complemented with the human glucose transporter GLUT1. Activity is measured by DNA content using SYBR green in vitro).
Sequence of Solute carrier family 2, facilitated glucose transporter member 1 (Homo sapiens) (P11166 whole entry): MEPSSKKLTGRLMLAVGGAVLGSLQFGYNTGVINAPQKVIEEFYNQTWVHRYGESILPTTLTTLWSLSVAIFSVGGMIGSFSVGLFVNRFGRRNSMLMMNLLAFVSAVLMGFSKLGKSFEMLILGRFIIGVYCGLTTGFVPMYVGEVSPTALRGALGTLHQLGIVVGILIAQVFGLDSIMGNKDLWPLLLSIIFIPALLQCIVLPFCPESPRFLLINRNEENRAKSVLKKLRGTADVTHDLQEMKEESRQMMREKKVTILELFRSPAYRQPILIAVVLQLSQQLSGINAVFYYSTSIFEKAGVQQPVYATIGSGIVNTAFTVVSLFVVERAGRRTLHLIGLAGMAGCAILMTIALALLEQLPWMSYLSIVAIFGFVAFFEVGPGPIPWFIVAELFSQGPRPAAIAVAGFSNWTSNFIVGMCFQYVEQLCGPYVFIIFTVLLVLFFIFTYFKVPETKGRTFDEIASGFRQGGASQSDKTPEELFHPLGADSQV
Assay type: functional

| Compound | inhibition |
| --- | --- |
| COc1ccc2nccc([C@@H](O)CN3CCC(NC(=O)C(c4cc5ccccc5o4)N4CCN(c5ccccc5)CC4)CC3)c2c1 (stereo not given in full) | 5.51% |
| CC(Cc1ccc(CNC(=O)c2ccc(CC(C)NCCc3cccc(Cl)c3)cc2)cc1)NCCc1cccc(Cl)c1 (stereo not given) | 1.09% |
| COc1ccc2nccc([C@@H](O)CN3CCC(NCc4nc5c(cc4Cl)SCC(=O)N5)C(F)C3)c2c1 (stereo not given in full) | 2.28% and 11.3% |
| Cc1ccc(C)c(Sc2ccc(NC(=O)CN3CCN(C(=O)c4ccco4)CC3)cc2)c1 | 0.6% |
| CC(=O)Nc1ccc(C(=O)Nc2cccc(-c3cccc(-c4nc5cc(C(F)(F)F)ccc5[nH]4)c3)c2)cn1 | -0.64% |
| Cc1cc2nc(-c3ccc(C(=O)NCCCc4ccccc4)cc3)[nH]c2cc1C | 9.41% |
| COC(=O)c1cccc(CNCc2ccc(-c3ccc(-c4nc5cc(F)ccc5[nH]4)cc3)cc2)c1 | 13% |
| Cc1cc(N2CCCN(C)CC2)nc(Nc2ccc(Cl)cc2)n1 | 1.53% |
| CCCCCN1C(=O)C(c2ccccc2)(c2ccccc2)N=C1N | 4.32% |
| CN1CCC(N2CCN(Cc3cccc(-c4cccc(-c5nc6ccccc6[nH]5)c4)c3)CC2)CC1 | -4.87% |
| CNc1ccc(CNCc2cccc(-c3ccc(-c4nc5ccccc5[nH]4)s3)c2)cc1 | 1.37% |
| Cc1ccc(/C=C/C(=O)NCCCCCN2CCC(c3c[nH]c4ccccc34)CC2)cc1 | 5.46% |
| N#Cc1ccc2c(c1)CCN(CCC1CCC(NC(=O)Nc3cnc4ccccc4c3)CC1)C2 (stereo not given) | 2.8% |
| c1ccc2c3c(ccc2c1)Sc1c(ccc2ccccc12)N3 | 6.27% |
| CCS[C@@H]1O[C@H](COC(=O)c2ccccc2)[C@H](OC(=O)c2ccccc2)[C@H](OC(=O)c2ccccc2)[C@H]1OC(=O)c1ccccc1 | 1.02% |
| CCCc1cc(C(=O)N[C@@H](Cc2ccccc2)[C@H](O)CNC(C)C)c(F)c(N2CCCC2=O)c1 | -2.2% |
| CNCCNCc1ccc(-c2cccc(-c3nc4cc(C(F)(F)F)ccc4[nH]3)c2)cc1 | 3.52% |
| Nc1nc(N)c2c(ccn2Cc2cc3c(cc2Cl)OCO3)n1 | 4.12% |
| O=C(Nc1ccc(C(F)(F)F)cc1)c1ccc(S(=O)(=O)NC2CCN(CC3CCCCC3)C2)cc1 (stereo not given) | -3% |
| O=C(NCc1cccc(CN2CCOCC2)c1)c1cc(Br)cc(N2CCN(c3ccncc3)CC2)c1 | 0.32% |

| Compound | inhibition |
| --- | --- |
| COc1ccc(-c2cncc3ccc(C(=O)NCCCn4ccnc4)nc23)cc1 | 7.45% |
| CC(C)[C@@H](NC(=O)NC1CCC(CCN2C3CCC2CC(OC(=O)C(CO)c2ccccc2)C3)CC1)C(O)(c1ccccc1)c1ccccc1 (stereo not given in full) | 8.23% |
| Cc1ccc(O)c(C(=O)c2cc(C(=O)Nc3ccccc3C)c(=O)n(-c3ccccc3C)c2)c1 | 4.62% |
| Cc1nnsc1C(=O)Nc1cccc(-c2cccc(-c3nc4cc(F)ccc4[nH]3)c2)c1 | 0.66% |
| CC(C)CN1C(=O)c2ccc(C(=O)Nc3nccs3)cc2C1=O | 1.07% |
| COc1ccc2ncc(F)c(C(O)CN3CCC(NCc4ccc5c(n4)NC(=O)CO5)CC3)c2c1 (stereo not given) | -0.67% and 5.77% |
| O=[N+]([O-])c1ccc(C=NNc2nc3ccccc3[nH]2)cc1 | -0.91% |
| O=C(/C=C/c1ccc(Cl)c(Cl)c1)NCCCCCCN1CCN(C(=O)Nc2ccc(Cl)c(Cl)c2)CC1 | 2.42% |
| Cn1cncc1C(=O)Nc1cccc(-c2ccc(-c3nc4ccccc4[nH]3)s2)c1 | 3.45% |
| CN1CCCC(CN2CCN(Cc3cccc(-c4ccc(-c5nc6cc(C(F)(F)F)ccc6[nH]5)cc4)c3)CC2)C1 (stereo not given) | 1.06% |
| CN(C)C1CCN(CC#Cc2cc3ncnc(Nc4ccc(OCc5cccc(F)c5)c(Cl)c4)c3s2)CC1 | 1.79% |
| COc1ccc(Br)cc1/C=C/C(=O)Nc1cccc(C2CCN(C)CC2)c1 | 3.43% |
| Cc1ccc2c(c1)NCC21CCN(C[C@@H](O)C2CCN(c3cc(C#N)ccn3)CC2)CC1C (stereo not given in full) | -1.68% |
| COc1ccc(-c2cc(C(=O)Nc3ccc4[nH]c(-c5ccccc5)nc4c3)[nH]n2)cc1 | 13.1% |
| COc1ccc2ncc(F)c(CCN3CCC(NCc4cc5c(cn4)OCCS5)CC3)c2c1 | 57.8% |
| Cc1cccc(Nc2nc(N)c3ccccc3n2)c1 | 20.9% |
| Cc1ccc(CON2C(N)=NC(N)=NC23CCCCC3)c2ccccc12 | 3.13% |
| CS(=O)(=O)NCCCNCc1ccc(-c2ccc(-c3nc4cc(C(F)(F)F)ccc4[nH]3)cc2)cc1 | 2.14% |
| O=C(Cn1c(CCc2cccc(F)c2F)nc(=O)c2ccccc21)N(Cc1ccc(-c2ccc(C(F)(F)F)cc2)cc1)C1CCN(C2=NCCS2)CC1 | 3.56% |
| Cn1nc(-c2ccc(CN[C@@H]3CCc4ccc(O)cc43)cc2)c2cnc(NC3CCCC3)nc21 | 0.66% |
